The campaign covered roughly 360,000 compounds. About 16,000 (4.4%) were called active. About 9% were inconclusive and are not listed. The list comes from a sample in which actives are over-represented; it also holds similar structures and randomly drawn compounds. Values without a mark were called inactive. The call rests on the fitted dose curve; in most records, active means well fitted inhibition curve with a large enough effect; inconclusive means small, poorly fitted or top-dose-only effect; inactive means no such curve, though single readings can be large or run the other way.
biological target: Bromodomain adjacent to zinc finger domain protein 2B (Homo sapiens) (UniProt Q9UIF8); assay: qHTS Assay for Inhibitors of BAZ2B; conditions: AlphaScreen BAZ2B-H3K14Ac peptide displacement; series mostly up to 114 µM; activity change, negative = inhibition: at the top concentration; further: nearly all actives have a fitted effect of over 60% in size
How it was run: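 In this displacement format the biotinylated H3(5-23) peptide acetylated at Lys14 serves as ligand at 50 nM, with BAZ2B at 50 nM in PBS pH 7.4 containing 0.01% Tween-20. Donor and acceptor beads are 10 ug/mL final.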
On the % scale 0 is the no-effect control and ±100 the full control effect; potency means the concentration at half of the fitted maximal effect.

Sequence of Bromodomain adjacent to zinc finger domain protein 2B (Homo sapiens) (Q9UIF8 whole entry, looked up, the tested form may be a part): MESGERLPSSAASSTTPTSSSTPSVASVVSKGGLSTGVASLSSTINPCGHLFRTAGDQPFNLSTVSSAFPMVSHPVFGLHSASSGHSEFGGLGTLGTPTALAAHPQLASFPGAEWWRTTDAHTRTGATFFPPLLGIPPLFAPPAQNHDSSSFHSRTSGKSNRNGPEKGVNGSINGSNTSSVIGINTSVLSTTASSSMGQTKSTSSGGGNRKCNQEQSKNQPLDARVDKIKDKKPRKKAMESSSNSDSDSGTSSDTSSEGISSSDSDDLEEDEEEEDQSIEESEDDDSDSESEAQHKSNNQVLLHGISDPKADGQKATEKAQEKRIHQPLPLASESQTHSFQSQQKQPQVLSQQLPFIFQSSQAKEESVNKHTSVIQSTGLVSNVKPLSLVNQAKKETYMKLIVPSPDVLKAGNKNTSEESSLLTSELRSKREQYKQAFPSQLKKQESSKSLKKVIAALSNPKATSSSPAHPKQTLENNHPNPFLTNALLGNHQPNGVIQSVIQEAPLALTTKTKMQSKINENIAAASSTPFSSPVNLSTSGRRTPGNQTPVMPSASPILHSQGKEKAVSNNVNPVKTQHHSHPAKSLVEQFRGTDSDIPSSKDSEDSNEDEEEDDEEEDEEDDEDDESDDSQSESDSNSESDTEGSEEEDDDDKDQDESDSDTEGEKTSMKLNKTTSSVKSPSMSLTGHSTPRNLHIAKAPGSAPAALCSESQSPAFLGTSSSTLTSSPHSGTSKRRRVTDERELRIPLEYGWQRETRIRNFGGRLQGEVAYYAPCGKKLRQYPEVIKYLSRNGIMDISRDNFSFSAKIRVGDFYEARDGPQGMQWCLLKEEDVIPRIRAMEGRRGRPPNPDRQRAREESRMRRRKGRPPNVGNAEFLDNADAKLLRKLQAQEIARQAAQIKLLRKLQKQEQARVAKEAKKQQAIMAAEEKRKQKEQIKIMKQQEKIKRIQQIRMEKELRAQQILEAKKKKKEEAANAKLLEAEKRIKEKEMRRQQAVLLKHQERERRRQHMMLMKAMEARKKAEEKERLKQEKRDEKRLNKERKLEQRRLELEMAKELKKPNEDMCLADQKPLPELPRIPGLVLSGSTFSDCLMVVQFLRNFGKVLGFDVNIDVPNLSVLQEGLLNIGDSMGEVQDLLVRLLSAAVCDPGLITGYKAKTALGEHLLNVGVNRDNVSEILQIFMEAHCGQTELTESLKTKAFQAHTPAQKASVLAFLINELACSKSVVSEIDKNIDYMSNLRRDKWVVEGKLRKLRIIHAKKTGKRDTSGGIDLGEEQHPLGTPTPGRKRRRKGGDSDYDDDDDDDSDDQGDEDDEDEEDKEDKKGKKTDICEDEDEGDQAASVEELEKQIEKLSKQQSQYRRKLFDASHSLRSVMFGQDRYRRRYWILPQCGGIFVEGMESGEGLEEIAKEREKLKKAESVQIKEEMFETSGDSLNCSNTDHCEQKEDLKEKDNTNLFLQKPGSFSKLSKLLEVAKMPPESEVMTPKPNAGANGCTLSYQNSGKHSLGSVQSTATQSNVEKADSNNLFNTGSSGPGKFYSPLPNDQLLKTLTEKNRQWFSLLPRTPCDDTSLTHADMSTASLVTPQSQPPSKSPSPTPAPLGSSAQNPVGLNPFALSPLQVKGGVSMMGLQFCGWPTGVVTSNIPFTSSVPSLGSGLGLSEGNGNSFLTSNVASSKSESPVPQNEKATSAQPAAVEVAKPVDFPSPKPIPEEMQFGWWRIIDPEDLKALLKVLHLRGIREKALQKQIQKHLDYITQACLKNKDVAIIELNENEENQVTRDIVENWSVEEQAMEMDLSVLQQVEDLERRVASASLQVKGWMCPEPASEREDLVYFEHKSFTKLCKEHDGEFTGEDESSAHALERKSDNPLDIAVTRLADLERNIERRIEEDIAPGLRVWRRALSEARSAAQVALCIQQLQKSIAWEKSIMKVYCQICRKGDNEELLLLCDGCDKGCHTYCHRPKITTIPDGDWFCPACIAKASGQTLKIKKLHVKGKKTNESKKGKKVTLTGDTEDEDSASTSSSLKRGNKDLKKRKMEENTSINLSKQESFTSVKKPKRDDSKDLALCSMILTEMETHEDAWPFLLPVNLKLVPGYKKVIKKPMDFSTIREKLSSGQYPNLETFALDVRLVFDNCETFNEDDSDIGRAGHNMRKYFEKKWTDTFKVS

Point of comparison: `COc1ccccc1CN1CCC(CNC(=O)c2cnn(-c3cccc(Cl)c3)c2C2CCN(C(=O)OC(C)(C)C)CC2)CC1`, “activity change, negative = inhibition” value 4.39% [at 57.1 µM]. Against it:
- CCOc1ccc(CCNC(=O)c2c(C)oc3ncn(C)c(=O)c23)cc1 — higher, 16.3% [at 57.1 µM]
- Cc1cccc(N2CCN(S(=O)(=O)c3ccc4[nH]c5c(c4c3)CCCCC5)CC2)c1C — lower, -8.85% [at 57.1 µM]

In the case of `CCN1C(=S)N[C@@H](c2cccc(C(F)(F)F)c2)C(C(=O)OC)=C1C`, the Potency is reported as 50.1 µM (active).
`COc1ccc(/C=C/C(=O)c2cc(Br)ccc(=O)c2O)cc1` was tested, and the Potency was 44.7 µM (active).
With `Cc1ccc(OCC(=O)Nc2ccc(N3CCN(C(=O)c4ccco4)CC3)cc2)c(C)c1` the Potency was 31.6 µM (active).
In the case of `O=C(NNc1c2ccccc2nc2ccccc12)c1cc2ccccc2cc1O`, the Potency is reported as 8.91 µM (active).
For `C/C(=N\NC(=O)c1ccoc1C)c1ccccc1O`, the Potency was 50.1 µM (active).
For `CC(C)(C)Nc1nc(-c2ccccn2)nc2ccccc12`, the Potency was 50.1 µM (active).
In the case of `Clc1cccc(CN2COc3c(cc(Cl)c4cccnc34)C2)c1`, the Potency is reported as 28.2 µM (active).
For `O=c1ccc2c(-c3ccccc3S(=O)(=O)O)c3ccc(O)c(O)c3oc-2c1O`, the Potency was 1 µM (active).
For `Cc1ccc(NC(=O)CNCc2ccccn2)cc1S(=O)(=O)N(C)C`, the Potency was 25.1 µM (active).
For `Nc1ccc(N=Nc2ccccc2Cl)c(N)n1`, the Potency was 25.1 µM (active).

Point of comparison: `COc1ccccc1-c1cc(C(F)(F)F)nc(S(=O)(=O)CCCC(=O)Nc2cc(C)ccc2O)n1`, “activity change, negative = inhibition” value -3.61%. Against it:
- COC(=O)C1=C(C)N(C)C(=S)NC1c1ccccc1 (stereo not given) — higher, 6.05%
- COCCN1C(=O)N[C@@H](c2ccccc2)C(C(=O)OC)=C1C — lower, -4.69%
- COC(=O)CC1Oc2ccccc2-n2cc(-c3ccccc3)nc21 (stereo not given) — lower, -31.9%
- COc1ccc(C(=O)/C=C/c2ccc(OC3CSC3)cc2)cc1 — lower, -4.21%
- COc1ccc(C(=O)/C=C/c2cccnc2)c(OC)c1 — higher, 2.6%
- COc1cc(OC)c(OC)cc1/C=C/c1nc2cc3ccccc3cc2c(=O)n1-c1ccc(F)c(Cl)c1 — lower, -24%
- COc1ccc(CCNS(=O)(=O)c2cc(-c3cc(C)no3)ccc2C)cc1OC — higher, -3.59%
- Cc1ccc(C)c(OCC(=O)N2CCN(C(=O)c3ccco3)CC2)c1 — higher, 6.13%
- CCC(=O)Nc1ccc(C(=O)N2CCN(C(=O)c3ccco3)CC2)cc1 — lower, -11.3%
- CCOc1ccc(Nc2c(S(=O)(=O)c3ccccc3)cnc3ccccc23)cc1 — lower, -29.1%
- CC(C)(C)OC(=O)NNc1c2ccccc2nc2ccccc12 — lower, -38.3%
- O=C(N/N=C/c1cccnc1)c1cc2ccccc2cc1O — lower, -13.6%
- COC(=O)c1ccccc1NC(=O)c1ccc2c(=O)n3c(nc2c1)CCCCC3 — higher, 0.816%
- CC1=C(C(=O)N2CCN(c3cccc(C(F)(F)F)c3)CC2)C2(CCCCC2)OC1=O — lower, -9.34%
- O=C(NCc1ccccc1)C(=O)NCC(c1ccco1)S(=O)(=O)c1ccc(Cl)cc1 (stereo not given) — higher, -0.73%
- Cc1cc(C(=O)NNC(=O)c2ccccc2O)c(C)o1 — lower, -5.59%
- CC(C)=C(NC(=O)c1ccccc1)C(=O)N/N=C(\C)c1ccccc1O — lower, -7%
- COc1cccc(-c2nc(S(=O)(=O)c3ccc(C)cc3)c(NCc3ccccc3)o2)c1 — higher, 17.1%
- CCOCCCNc1nc(-c2ccccc2)nc2ccccc12 — higher, 6.2%
- CCC(=O)OCCNc1nc(-c2ccccc2)nc2ccccc12 — higher, 3.03%
- O=c1c2ccccc2n(Cc2cccc(Cl)c2)c(=O)n1Cc1ccccc1 — lower, -8.19%
- O=c1c2cccnc2n(Cc2cccc(F)c2)c(=O)n1Cc1ccccc1Cl — higher, 41.6%
- COc1ccc(CNC(=O)c2cc3c(s2)-c2ccccc2OC3)cc1 — higher, 1.59%
- Cc1nc2c(-c3ccccc3)c(C)nn2c(C)c1CCC(=O)NCCc1ccccc1 — higher, 3.94%
- CC1=C(c2ccc(C)cc2)S(=O)(=O)NC1=NCCCN1CCN(c2cc(C)ccc2C)CC1 — lower, -24.4%
- COc1ccc(CCNC(=O)c2cnc3sc(N4CCCCCC4)nn3c2=O)cc1OC — lower, -16.6%
- O=C(CCn1c(=O)c2ccccc2n(Cc2ccc(Cl)cc2)c1=O)NCc1ccc2c(c1)OCO2 — higher, 2.09%
- CCN(c1ccccc1)S(=O)(=O)c1cc(C(=O)NCc2ccccn2)ccc1C — higher, 4.88%
- Cc1ccc(NC(=O)c2cccs2)cc1S(=O)(=O)N(C)C — higher, 9.52%
- O=S(=O)(Nc1ccc2nc(-c3cccc(Cl)c3)oc2c1)c1ccccc1 — lower, -6.28%
- COc1ccc(CNC(=O)CSc2nc3ccccc3nc2Cc2ccccc2)cc1 — higher, 3.24%
- CC(C)(C)c1ccc(C(=O)NCC(c2ccco2)S(=O)(=O)c2ccc(F)cc2)cc1 (stereo not given) — lower, -17.7%
- Cc1nc2nc(SCC(=O)NC3CCC(C)CC3)nn2c(C)c1Cc1ccccc1Cl (stereo not given) — lower, -13.3%
- COc1ccc(C(=O)Nc2onc3c2CCCC3)cc1 — lower, -3.98%
- CCOc1ccc(NC(=O)c2c(NC(=O)Cc3ccccc3)sc3c2CCC(C)C3)cc1 (stereo not given) — lower, -21.1%
- CCCCOC(=O)CSc1ncnc2sc3c(c12)CCC(C)C3 (stereo not given) — higher, 18.9%

From PubChem BioAssay AID504333 (National Center for Advancing Translational Sciences (NCATS), 2011)
